# Bioassay records deposited in PubChem by several laboratories.
# Shn3 3UTR inh: reduction of Shn3 3'UTR firefly luciferase signal, primary screen, Schnurri-3 inhibitor project, cell-based, Clone20 osteoblasts, set 2. Clone20 osteoblast Shn3 3'UTR firefly luciferase, 24 h. inhibition, % at 12.5 µM. 360,000 compounds, 0.52% hits. AID 588674, 2011;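 active = mean inhibition of at least 75% with every replicate also reaching 75%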
# KKLEB tox: cytotoxicity in KKLEB CF airway cells, primary screen, cytotoxicity control for CF NF-kB inhibitor project, cell-based, uHTS, fluorescence assay plates; KKLEB CF airway cells viability, ATPlite luminescence, overnight; active compounds read low; cells stimulated with P. aeruginosa culture filtrate; 360,000 compounds, 0.36% hits; activity change (cytotoxicity), % at 5 µM; AID 602141, 2011;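 active = corrected activity change at or below -50% at 5 µM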
# CF NFkB block: inhibitors of PAF-induced NF-kB signaling, primary screen, cell-based, GFP fluorescence, uHTS; 360,000 compounds, 0.86% hits; KKLEB NF-kB-GFP reporter, GFP fluorescence overnight; inhibition, % at 5 µM;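 active = at least 50% inhibition at 5 µM, scaled per plate between neutral and stimulator controls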;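 note: PAF is a Pseudomonas aeruginosa culture filtrate used as stimulus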
# Peg3 prom inh-1: Peg3 promoter-driven luciferase inhibitors, primary screen, cell-based, HeLa, luciferase luminescence | AID 588405, 2011 | 360,000 compounds, 1.7% hits | HeLa PEG-Prom luciferase reporter, overnight | inhibition, % at 20 µM;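 active = inhibition of at least 50% at 20 µM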
# HIF-2a block: HIF-2a reporter inhibitors, primary screen, luminescence, 786-0 RCC cells; 786-0 RCC cells HIF-2a reporter, luciferase luminescence, overnight; inhibition, % at 18.8 µM; 360,000 compounds, 0.72% hits; AID 624352, 2012;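 active = inhibition of the luminescence signal of 40% or more relative to plate controls, in a single-dose primary screen at 18.75 µM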
# Peg3 prom inh-2: Peg3 promoter reporter inhibitors, retest, confirmation, cell-based, HeLa, luciferase reporter, single concentration. HeLa PEG-Prom luciferase reporter, luminescence, overnight. shares compounds with Peg3 prom inh-1. 1,300 compounds, 84% hits. inhibition, % at 20 µM;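 active = at 20 µM dose, 40% or more inhibition averaged across four replicates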
# A number is an active result; - = inactive; ? = inconclusive; . = not tested or not shown. An excerpt weighted towards active compounds, which were near 2.6% of everything screened.
SMILES,Shn3 3UTR inh,KKLEB tox,CF NFkB block,Peg3 prom inh-1,HIF-2a block,Peg3 prom inh-2
O=C1N=C(N2CCOCC2)S/C1=C\c1ccc(-c2ccccc2Cl)o1,-,-,-,55,-,-
C/C(=C\C=C(C#N)C#N)c1cc(C#N)c(N)o1,-,-,-,-,-,.
CCCC(O)(c1ccc(OC)cc1)C(CN1CCOCC1)c1ccc(Cl)cc1 (stereo unspecified),-,-,-,-,-,.
Nc1nc(=S)c2ncn(C3OC(CO)C(O)C3O)c2[nH]1 (stereo unspecified),-,-,-,-,-,.
O=C(/C=C/c1ccc([N+](=O)[O-])cc1)OCc1cnc(-c2ccccc2)o1,-,-,-,-,-,.
O=c1[nH][nH]c(-c2ccccc2)c1C=Nc1ccccc1Cl,-,-,-,-,-,.
O=C(O)c1cccc(COc2ccc(CO)cc2Cl)c1,89,-,-,100,89,88
C[C@H]1CN([C@@H](C)CO)S(=O)(=O)c2ccc(C#Cc3ccccn3)cc2O[C@H]1CN(C)Cc1ccc(F)cc1,-,-,-,-,-,.
COc1cccc(-c2cccc(-c3nc(C(=O)NCc4ccc(Oc5ccccc5)cc4)cc4c3[C@H](CCO)N(S(=O)C(C)(C)C)C4)c2)c1 (stereo partly specified),-,-,-,73,-,-
C/C(=N\N=C(N)N)c1ccc(Cl)c(Cl)c1,-,-,-,105,-,83
CCOC(=O)C(=NCC1CCCO1)NNc1ccccc1Cl (stereo unspecified),-,-,-,-,-,.
COC(=O)c1ccc(Nc2cc(C)nc3ccc(C)cc23)cc1,-,-,-,56,-,89
COc1ccc(C=C2CCC3C(=O)CCCC3(C)C2=O)cc1 (stereo unspecified),-,-,-,-,-,.
CCCCC(=O)NC(c1ccc(OC)cc1)c1ccc2cccnc2c1O (stereo unspecified),91,-,-,52,-,69
c1ccc(-c2nnnn2-c2ccccc2)cc1,-,-,-,-,-,.
CCCCCCSc1cccc(-c2nc3ccc(C)cn3c2NCc2ccccc2)c1,-,-,-,-,-,.
COc1ccc(-c2nc3c(C(=O)NCCN(C)C)cccc3c3ccccc23)cc1,-,-,-,95,-,99
C=CCn1nc([N+](=O)[O-])nc1Sc1cccc2cccnc12,89,-,-,54,-,-
COc1ccc(C(NC(=O)C(C)C)c2ccc3cccnc3c2O)cc1 (stereo unspecified),95,-,-,61,-,66
CCCC(=O)NC(c1ccc(N(C)C)cc1)c1ccc2cccnc2c1O (stereo unspecified),91,-,-,57,-,68
Cc1ccc(/C=C/C(=O)NCCCN2CCN(CCCNC(=O)/C=C/c3ccc(C)cc3)CC2)cc1,-,-,-,-,-,.
CCOC(=O)C1=C(CC)Nc2ccccc2N=C1NC(=O)c1cc(C)on1,-,-,-,-,-,.
CCCCNC(=O)C1c2ccccc2OCC(=O)N1CCOC (stereo unspecified),.,.,.,.,-,.
Cc1ccc2sc(N(CCCN(C)C)C(=O)c3ccc(S(=O)(=O)N(C)Cc4ccccc4)cc3)nc2c1C,-,-,-,66,-,96
O=S(=O)(N[C@H]1C[C@@H](NS(=O)(=O)OCC(Cl)(Cl)Cl)C2CCCCC21)OCC(Cl)(Cl)Cl (stereo partly specified),-,-,-,61,-,84
SMILES,Shn3 3UTR inh,KKLEB tox,CF NFkB block,Peg3 prom inh-1,HIF-2a block,Peg3 prom inh-2
CCOc1cccc2sc(N(CCCN(C)C)C(=O)c3ccc(S(=O)(=O)N(C)Cc4ccccc4)cc3)nc12,-,-,-,98,-,95
CN(C)CCNc1ncnc2c1sc1nc(N3CCCC3)c3c(c12)CC(C)(C)OC3,-,-,-,57,-,67
O=C(O)c1cccc(-c2nnn(Cc3ccccc3)n2)c1,-,-,-,-,-,.
CCOc1ccc(NS(=O)(=O)c2cc(C(=O)N3CC(C)OC(C)C3)ccc2C)cc1 (stereo unspecified),-,-,-,-,-,.
CN(C)c1ccc(/C=C/c2ccc3ccccc3n2)cc1,88,-80,-,89,76,68
CCOc1ccc(Nc2c3ccccc3nc3ccccc23)cc1,-,-,-,85,-,85
Cc1onc(-c2c(F)cccc2Cl)c1C(=O)N(Cc1ccccc1)C(C)C,-,-,-,-,-,.
CC(=O)NC(c1ccc(N(C)C)cc1)c1cc(Cl)c2cccnc2c1O (stereo unspecified),-,-,-,59,-,68
O=C(NCc1ccccc1)C(c1ccccc1)N(C(=O)c1csnn1)c1ccccc1 (stereo unspecified),-,-,-,-,-,.
CCCC(=O)NC(c1ccc(C(C)C)cc1)c1ccc2cccnc2c1O (stereo unspecified),91,-,-,67,-,70
CCOC(=O)c1cccc(Nc2nc(-c3cccnc3)nc3ccccc23)c1,-,-,-,63,-,90
Oc1c(I)cc(Cl)c2cccnc12,-,-,-,55,-,68
O=C(NCC1CC1)C1Cc2c(-c3ccccc3Oc3ccccc3)ccnc2O1 (stereo unspecified),-,-,-,-,-,.
COc1ccc(C(=O)NNC(=O)c2ccccn2)cc1,-,-,-,105,83,95
N/C(=N\OC(=O)c1ccccc1Cl)c1ccccn1,-,-,-,59,-,-
CC(=O)CCn1cc([N+](=O)[O-])nc1C,-,-,-,-,-,.
COc1ccc(C(=O)/C(C#N)=N/Nc2ccccc2[N+](=O)[O-])cc1,-,-,-,-,-,.
Cc1cc(C)c2sc(N(CCCN(C)C)C(=O)c3ccc(S(=O)(=O)N(C)Cc4ccccc4)cc3)nc2c1,-,-,-,97,-,98
Cc1[nH]c2nc3ccccc3n2c(=O)c1CCC(C)C,-,-,-,-,-,.
O=C(NC1CCCCCC1)C(=S)NC1CCCCC1,-,-,-,-,-,.
COc1ccc(NC2CCCN(C(=O)COc3ccc(Cl)cc3C)C2)cc1OC (stereo unspecified),-,-,-,-,-,.
COc1ccc2c(c1)sc1nc(-c3ccccc3)cn12,?,-96,-,85,78,74
CCN(Cc1ccccc1)S(=O)(=O)c1ccc(C(=O)N(CCCN(C)C)c2nc3c(F)cccc3s2)cc1,-,-,-,-,-,.
NCCc1c(-c2ccccc2)n(-c2ccccc2)c2ccccc12,-,-,-,107,-,99
N#Cc1ccc(OCC(=O)Nc2ccc(N3CCCC3)cc2)cc1,-,-,-,-,-,.
